Source: PubChem BioAssay
Hits are enriched below; roughly 9.3% of the tested compounds scored in any of these assays.
M1 antag = M1 muscarinic receptor (rat) antagonism. hit rate 3.4% among 64,000. B-score at 10 µM. P08482. CHO-M1 cells, Fluo-4 calcium, ACh EC80 antagonist mode; active compounds read low;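 active = calcium fluorescence response, raw or row-and-column corrected B-score, differing from the plate sample mean either way at a set confidence level, mostly lower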
Target sequence (P08482 whole entry, looked up): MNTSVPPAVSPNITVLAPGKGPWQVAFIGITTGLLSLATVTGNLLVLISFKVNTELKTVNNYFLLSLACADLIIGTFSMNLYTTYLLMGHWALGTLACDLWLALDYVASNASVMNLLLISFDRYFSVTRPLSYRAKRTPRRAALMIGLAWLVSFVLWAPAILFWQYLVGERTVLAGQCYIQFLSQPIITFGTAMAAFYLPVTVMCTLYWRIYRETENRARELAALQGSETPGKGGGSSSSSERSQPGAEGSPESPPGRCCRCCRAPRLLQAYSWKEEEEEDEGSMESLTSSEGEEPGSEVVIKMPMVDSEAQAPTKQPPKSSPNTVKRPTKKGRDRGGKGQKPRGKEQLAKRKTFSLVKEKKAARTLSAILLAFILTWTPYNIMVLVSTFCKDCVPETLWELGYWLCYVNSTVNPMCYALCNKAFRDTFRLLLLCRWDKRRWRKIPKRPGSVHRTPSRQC
NADH coupling = inhibitors of enzymes used to reach an NAD/NADH endpoint | coupled PK/LDH NADH assays, four targets | AID 774 | IC50, µM (highest dose often 10 µM) | hit rate 0.02% among 65,000;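 active = single-dose screening hits from any of four coupled enzyme assays that gave an IC50 when retested across doses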;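 note: the DPM-DC format reads NADH fluorescence rather than 340 nm absorbance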
Autofluor 339 = intrinsic fluorescence of library compounds, ex339/em460 – biochemical, MLSMR library, data from DPM-DC assay, artefact control, profiling panel; compound autofluorescence, ex339/em460 nm, NADH buffer; active compounds read high; 1 = no-compound wells, NADH background; fluorescence fold increase at 10 µM; hit rate 5.5% among 65,000;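 active = at 10 µM, mean starting fluorescence two-fold or more over control wells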;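 note: signal is the first read of a kinetic run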
M1 agonist = agonists of M1 muscarinic receptor | B-score at 10 µM | CHO-M1 cells, Fluo-4 calcium fluorescence, agonist mode; active compounds read high | hit rate 3% among 64,000;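 active = fluorescence rise, raw or as B-score row- and column-corrected plate score, outside the 99.7% band of its plate's samples, either direction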
A340 absorber = compound absorbs light at 340 nm | 65,000 tested, under 10 active | compound absorbance at 340 nm, fold over control | fold change at 10 µM;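 active = at 10 µM dose, initial 340 nm absorbance at least 2 fold that of control wells; inactive = change under 2 fold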;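 note: initial absorbance extrapolated from kinetic A340 decline of NADH oxidation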
mHtt clearance = mutant huntingtin protein clearance. inhibition, % at 1.5 µM. hit rate 0.42% among 47,000. HeLa Exon1htt(103Q)mCFP, aggregate imaging; zero = plate's median compound well. AID 853;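 active = inhibition of aggregate fluorescence above about 70%, also judged a hit by eye on the cell image, limit read from the data, passing the limit was not always enough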;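 note: cells exposed to compound for three days before fixation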
Large screens that a line does not name were inactive.

Cc1cccc(CSc2nnc(-c3cccs3)n2Cc2ccco2)c1	none (no result: M1 antag, NADH coupling, Autofluor 339, M1 agonist, A340 absorber)
CS(=O)(=O)N(CC(=O)N1CCCC1)c1ccc(OCc2ccccc2)cc1	mHtt clearance 78
Cc1cc(NCc2ccco2)nc2cc(O)ccc12	Autofluor 339 2.1 (no result: mHtt clearance)
Cc1ccc(S(=O)(=O)Nc2ccc(-c3nnc(SCC#N)n3C)cc2)cc1	none (no result: mHtt clearance)
O=C(c1c(F)c(F)c(F)c(F)c1F)N1CCc2ccccc21	none
C=CCn1c(SCc2c(C)noc2C)nnc1C1COc2ccccc2O1 (configuration not stated)	none (no result: mHtt clearance)
COc1ccc(C)cc1NC(=O)c1cnc2scc(C)n2c1=O	Autofluor 339 2.1 (no result: mHtt clearance)
CCn1c2ccccc2c2cc(C3C(C#N)=C(C)NC(C)=C3C#N)ccc21	Autofluor 339 4.8
CCOC(=O)CN=C1CC(C)(C)CC2=C1Sc1ncnc(N(C)C)c1N2	M1 agonist 8.2
Cc1cc(C)n(-c2nc(NCCCO)c3c4c(sc3n2)CCCC4)n1	Autofluor 339 2.6 (no result: mHtt clearance)
O=C(O)c1cc(NCc2cccs2)ccc1N1CCOCC1	Autofluor 339 2.4
O=c1cc(C(F)F)oc2c1ccc1ccccc12	Autofluor 339 2.5 (no result: mHtt clearance)
COCCSc1ccccc1C(=O)Nc1cc(C)on1	mHtt clearance 74.8
COC(=O)c1cc2c(C)nn(-c3ccccc3)c2s1	none (no result: mHtt clearance)
COC(=O)COC(=O)c1ccc(Oc2nc(OC)nc(N(C)C)n2)cc1	none
O=C(O)CCCC(=O)Nc1ccccc1C(=O)N1CCCC1	none
Cc1cc(N2CCN(C)CC2)nc2ccc(NC(=O)CCC(=O)NCCC3=CCCCC3)cc12	Autofluor 339 3.8
O=C(CN1C(=O)NC2(CCc3ccccc32)C1=O)Nc1cc(C(F)(F)F)ccc1N1CCOCC1 (configuration not stated)	none (no result: mHtt clearance)
O=C1N(CCCN2C(=O)C3(OCCO3)c3ccccc32)c2ccccc2C12OCCO2	none (no result: mHtt clearance)
CCOC(=O)COc1ccc(S(=O)(=O)N2CCN(c3ccccc3F)CC2)cc1	mHtt clearance 82
CCOc1ccc(S(=O)(=O)NCCCN2CCOCC2)c2ccccc12	none (no result: mHtt clearance)
CCCCN1CN=C(Nc2nc3ccccc3o2)NC1	none (no result: M1 antag, NADH coupling, Autofluor 339, M1 agonist, A340 absorber)
c1ccc2c3c(cc(N4CCOCC4)c2c1)OC1(N2CCOCC2)CCCCC1O3 (configuration not stated)	Autofluor 339 3.9
COc1cc2c(cc1OC)-c1cc(N3CCCCCC3)nc(=O)n1CC2	Autofluor 339 2.5
CC(C)(C)NC(=O)Nc1ccc2nccnc2c1	Autofluor 339 2.2
CCCc1[nH]nc2c1C(c1ccccc1OC)C(C#N)=C(N)O2 (configuration not stated)	none
Cn1nc(-c2ccccc2)c2nc3ccccc3nc21	M1 antag 4.5, M1 agonist 133
COc1cccc(-c2cc3nc(-c4ccccc4)cc(N4CCC5(CC4)OCCO5)n3n2)c1	Autofluor 339 2.1 (no result: mHtt clearance)
CCN(CC)CCCN(Cc1cc2cc3c(cc2[nH]c1=O)OCO3)C(=O)Nc1ccccc1OC	Autofluor 339 2.8
CNC(=O)c1sc2nc(-c3ccc(OC)cc3)cn2c1C	none (no result: mHtt clearance)
Cc1ccc(-c2c(C(=O)N3CCOCC3)oc(=O)c3ccccc23)cc1	none
O=C(Nc1ccn(-c2ccccc2)n1)c1ccc(S(=O)(=O)N2CCCCCC2)cc1	none
CCCCCNC(CC(=O)Nc1ccc(OC)cc1)C(=O)O (configuration not stated)	none (no result: mHtt clearance)
S=C(c1ccc2c(c1)OCO2)N1CCCC1	none
CCOC(=O)c1cc(-c2cc3ccccc3o2)n[nH]1	none (no result: mHtt clearance)
CCCCC(=O)Nc1nnc(-c2ccc(OC)cc2)s1	none (no result: M1 antag, NADH coupling, Autofluor 339, M1 agonist, A340 absorber)
O=C(NC1CCCC1)c1sc(=S)n2c1[nH]c(=O)c1ccccc12	none
CCc1nc(SCC(=O)N2CCCc3ccccc32)c2c(=O)n(C)c(=O)n(C)c2n1	M1 agonist 3.5 (no result: mHtt clearance)
CCOc1ccc(NC(=O)c2cn(-c3ccc(OCC)cc3)c(=O)c3cc(OC)c(OC)cc23)cc1	none (no result: M1 antag, NADH coupling, Autofluor 339, M1 agonist, A340 absorber)
COc1ccc(-c2nc3cc(NC(=O)Cc4ccc(OC)c(OC)c4)ccc3o2)cc1	Autofluor 339 2.6 (no result: mHtt clearance)
CCc1c(C)nc(SCC(=O)CC(=O)OC(C)C)c(C#N)c1C	Autofluor 339 2.2 (no result: mHtt clearance)
Cc1ccc2nc(-c3ccccn3)oc2c1	Autofluor 339 3
COc1cc2c(C#N)c(N3CCOCC3)nc(N)c2c(N)n1	Autofluor 339 3.4 (no result: mHtt clearance)
